Test results reported in the supplement of paper PMC12067093, “Discovery and optimisation of a covalent ligand for TRIM25 and its application to targeted protein ubiquitination” (Chemical Science, 2025).
About 21,000 targets were measured; listed, in parts, are those with the largest changes and a random draw of the rest.

The targets below were run with Cc1cc(ccc1-c1ccccc1)C(=O)N1CCCN(CC1)C(=O)CCl [compound 10] (assay: probe-labelled cysteine peptide fold change vs DMSO (competition) (log2 fold change); higher = less target engagement (more negative = stronger competition)). Conditions: 10 µM; THP-1; incubation time: 4 h.
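Note: competitive profiling in live THP-1 cells: cysteine peptides tagged with an iodoacetamide desthiobiotin (IA-DTB) probe, intensity after compound treatment relative to DMSO-treated cells.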

Sequence of UniProt Q93050 (Q93050 whole entry, looked up): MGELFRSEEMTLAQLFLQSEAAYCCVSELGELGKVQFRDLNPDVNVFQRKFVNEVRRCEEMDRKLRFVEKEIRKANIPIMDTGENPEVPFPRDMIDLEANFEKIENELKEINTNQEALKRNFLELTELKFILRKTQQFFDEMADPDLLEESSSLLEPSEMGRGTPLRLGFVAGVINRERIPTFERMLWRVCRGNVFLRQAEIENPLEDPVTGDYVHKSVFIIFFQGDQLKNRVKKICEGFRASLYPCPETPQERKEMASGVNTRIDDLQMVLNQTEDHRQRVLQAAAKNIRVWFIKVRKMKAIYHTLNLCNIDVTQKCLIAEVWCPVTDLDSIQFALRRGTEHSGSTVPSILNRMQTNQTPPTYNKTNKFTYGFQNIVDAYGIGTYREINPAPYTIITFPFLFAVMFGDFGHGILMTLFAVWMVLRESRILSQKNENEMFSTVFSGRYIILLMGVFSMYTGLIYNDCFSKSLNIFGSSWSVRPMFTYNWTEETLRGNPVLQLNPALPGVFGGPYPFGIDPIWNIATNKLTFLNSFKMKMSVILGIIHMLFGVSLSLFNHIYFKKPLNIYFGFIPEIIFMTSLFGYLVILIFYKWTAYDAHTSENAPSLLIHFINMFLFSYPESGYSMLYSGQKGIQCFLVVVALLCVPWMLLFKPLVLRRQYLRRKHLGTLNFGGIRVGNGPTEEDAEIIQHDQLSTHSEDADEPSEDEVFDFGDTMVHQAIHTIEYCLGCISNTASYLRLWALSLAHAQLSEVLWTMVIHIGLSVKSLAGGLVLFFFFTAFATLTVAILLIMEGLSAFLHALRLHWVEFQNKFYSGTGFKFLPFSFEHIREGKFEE
Sequence of UniProt P54259 (P54259 whole entry): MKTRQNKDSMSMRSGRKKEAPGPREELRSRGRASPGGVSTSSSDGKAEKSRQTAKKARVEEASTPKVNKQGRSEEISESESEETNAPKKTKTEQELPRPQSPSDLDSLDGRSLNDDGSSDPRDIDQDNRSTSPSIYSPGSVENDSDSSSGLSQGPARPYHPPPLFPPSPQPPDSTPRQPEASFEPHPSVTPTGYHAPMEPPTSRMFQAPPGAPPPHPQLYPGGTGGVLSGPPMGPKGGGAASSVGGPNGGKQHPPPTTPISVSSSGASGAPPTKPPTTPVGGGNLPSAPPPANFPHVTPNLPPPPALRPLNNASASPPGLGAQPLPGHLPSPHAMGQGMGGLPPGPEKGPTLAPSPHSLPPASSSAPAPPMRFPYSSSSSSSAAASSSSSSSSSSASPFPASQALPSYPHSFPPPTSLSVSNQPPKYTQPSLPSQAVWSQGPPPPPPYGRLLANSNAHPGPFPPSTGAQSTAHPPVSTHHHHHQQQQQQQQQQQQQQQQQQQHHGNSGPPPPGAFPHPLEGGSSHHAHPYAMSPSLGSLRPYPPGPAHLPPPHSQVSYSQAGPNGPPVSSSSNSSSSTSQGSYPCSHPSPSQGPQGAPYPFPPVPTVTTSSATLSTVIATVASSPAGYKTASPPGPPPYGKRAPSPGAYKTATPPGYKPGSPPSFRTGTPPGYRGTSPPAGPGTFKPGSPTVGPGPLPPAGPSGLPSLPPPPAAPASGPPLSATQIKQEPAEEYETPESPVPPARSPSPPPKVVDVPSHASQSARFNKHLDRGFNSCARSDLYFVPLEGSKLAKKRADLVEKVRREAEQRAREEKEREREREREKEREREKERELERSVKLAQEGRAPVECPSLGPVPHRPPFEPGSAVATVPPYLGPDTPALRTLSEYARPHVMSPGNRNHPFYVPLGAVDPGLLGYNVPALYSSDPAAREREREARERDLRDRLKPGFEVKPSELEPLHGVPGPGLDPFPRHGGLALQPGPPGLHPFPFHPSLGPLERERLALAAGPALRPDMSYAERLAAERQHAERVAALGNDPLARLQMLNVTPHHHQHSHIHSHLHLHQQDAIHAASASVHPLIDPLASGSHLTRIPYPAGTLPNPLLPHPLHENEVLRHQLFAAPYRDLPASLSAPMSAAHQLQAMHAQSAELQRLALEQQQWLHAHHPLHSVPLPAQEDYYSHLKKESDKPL
Sequence of UniProt O60488 (O60488 whole entry, looked up): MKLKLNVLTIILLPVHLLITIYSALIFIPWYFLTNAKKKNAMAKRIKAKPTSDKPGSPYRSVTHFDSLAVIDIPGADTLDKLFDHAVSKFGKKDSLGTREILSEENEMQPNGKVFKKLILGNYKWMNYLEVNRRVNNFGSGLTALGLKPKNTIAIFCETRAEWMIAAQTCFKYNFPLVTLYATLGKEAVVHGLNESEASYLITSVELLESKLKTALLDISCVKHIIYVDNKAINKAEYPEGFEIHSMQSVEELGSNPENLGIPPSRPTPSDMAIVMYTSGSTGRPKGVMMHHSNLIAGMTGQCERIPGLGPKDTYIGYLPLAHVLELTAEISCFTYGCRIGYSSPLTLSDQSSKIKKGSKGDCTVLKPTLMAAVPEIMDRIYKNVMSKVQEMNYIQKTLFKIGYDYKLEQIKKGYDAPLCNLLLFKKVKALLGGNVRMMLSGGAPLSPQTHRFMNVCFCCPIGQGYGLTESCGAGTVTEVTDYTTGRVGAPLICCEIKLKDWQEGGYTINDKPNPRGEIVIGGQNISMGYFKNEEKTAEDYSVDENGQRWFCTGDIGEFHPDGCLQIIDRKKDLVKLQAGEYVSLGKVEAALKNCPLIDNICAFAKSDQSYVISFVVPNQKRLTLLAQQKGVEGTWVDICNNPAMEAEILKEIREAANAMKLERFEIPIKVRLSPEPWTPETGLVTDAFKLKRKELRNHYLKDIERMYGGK
Sequence of UniProt P21281 (P21281 whole entry, looked up): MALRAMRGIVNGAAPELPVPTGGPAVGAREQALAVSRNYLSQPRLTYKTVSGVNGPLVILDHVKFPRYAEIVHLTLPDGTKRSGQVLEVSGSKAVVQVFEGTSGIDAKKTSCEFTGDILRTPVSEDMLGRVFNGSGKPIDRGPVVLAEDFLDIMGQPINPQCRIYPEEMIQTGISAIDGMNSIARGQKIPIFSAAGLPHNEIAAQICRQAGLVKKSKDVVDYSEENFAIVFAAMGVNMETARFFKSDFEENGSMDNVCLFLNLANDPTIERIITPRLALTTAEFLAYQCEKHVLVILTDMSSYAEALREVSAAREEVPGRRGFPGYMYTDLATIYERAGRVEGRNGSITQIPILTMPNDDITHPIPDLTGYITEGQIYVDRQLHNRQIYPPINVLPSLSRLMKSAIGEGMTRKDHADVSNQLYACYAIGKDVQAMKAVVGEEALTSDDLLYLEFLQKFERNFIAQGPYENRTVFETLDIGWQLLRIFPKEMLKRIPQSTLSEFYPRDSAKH
Sequence of UniProt O95573 (O95573 whole entry, looked up): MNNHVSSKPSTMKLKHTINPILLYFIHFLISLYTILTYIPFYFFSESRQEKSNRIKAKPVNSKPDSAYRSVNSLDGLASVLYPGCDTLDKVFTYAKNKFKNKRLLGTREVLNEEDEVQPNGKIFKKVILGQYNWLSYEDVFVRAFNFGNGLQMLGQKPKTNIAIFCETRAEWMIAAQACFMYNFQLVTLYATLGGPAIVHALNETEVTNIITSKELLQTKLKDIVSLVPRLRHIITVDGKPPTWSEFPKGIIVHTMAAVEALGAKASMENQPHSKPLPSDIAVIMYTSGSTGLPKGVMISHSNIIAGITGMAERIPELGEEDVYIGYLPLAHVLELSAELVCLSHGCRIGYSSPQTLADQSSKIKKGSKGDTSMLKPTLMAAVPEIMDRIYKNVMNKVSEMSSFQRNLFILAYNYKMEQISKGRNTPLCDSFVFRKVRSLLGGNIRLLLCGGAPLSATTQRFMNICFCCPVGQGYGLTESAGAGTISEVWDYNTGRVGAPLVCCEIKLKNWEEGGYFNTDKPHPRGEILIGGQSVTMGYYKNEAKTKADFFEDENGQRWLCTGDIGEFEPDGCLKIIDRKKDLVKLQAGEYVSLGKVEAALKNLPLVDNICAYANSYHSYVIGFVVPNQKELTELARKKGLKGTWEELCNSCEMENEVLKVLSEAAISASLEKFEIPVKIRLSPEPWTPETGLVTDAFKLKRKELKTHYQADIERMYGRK
Sequence of UniProt Q6NXE6 (Q6NXE6 whole entry, looked up): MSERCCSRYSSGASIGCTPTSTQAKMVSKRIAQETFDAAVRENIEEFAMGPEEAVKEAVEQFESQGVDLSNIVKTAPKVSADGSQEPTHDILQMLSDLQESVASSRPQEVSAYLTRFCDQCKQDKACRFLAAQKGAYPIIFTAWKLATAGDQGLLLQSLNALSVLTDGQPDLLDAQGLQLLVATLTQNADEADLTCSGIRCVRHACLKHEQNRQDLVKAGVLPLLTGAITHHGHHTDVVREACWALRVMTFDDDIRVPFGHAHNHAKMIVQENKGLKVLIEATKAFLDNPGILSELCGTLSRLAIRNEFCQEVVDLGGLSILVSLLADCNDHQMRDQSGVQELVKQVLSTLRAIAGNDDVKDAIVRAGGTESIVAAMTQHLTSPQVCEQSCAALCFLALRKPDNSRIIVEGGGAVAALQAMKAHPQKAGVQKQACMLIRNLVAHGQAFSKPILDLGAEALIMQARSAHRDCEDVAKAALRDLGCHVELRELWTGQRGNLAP
Sequence of UniProt P31939 (P31939 whole entry, looked up): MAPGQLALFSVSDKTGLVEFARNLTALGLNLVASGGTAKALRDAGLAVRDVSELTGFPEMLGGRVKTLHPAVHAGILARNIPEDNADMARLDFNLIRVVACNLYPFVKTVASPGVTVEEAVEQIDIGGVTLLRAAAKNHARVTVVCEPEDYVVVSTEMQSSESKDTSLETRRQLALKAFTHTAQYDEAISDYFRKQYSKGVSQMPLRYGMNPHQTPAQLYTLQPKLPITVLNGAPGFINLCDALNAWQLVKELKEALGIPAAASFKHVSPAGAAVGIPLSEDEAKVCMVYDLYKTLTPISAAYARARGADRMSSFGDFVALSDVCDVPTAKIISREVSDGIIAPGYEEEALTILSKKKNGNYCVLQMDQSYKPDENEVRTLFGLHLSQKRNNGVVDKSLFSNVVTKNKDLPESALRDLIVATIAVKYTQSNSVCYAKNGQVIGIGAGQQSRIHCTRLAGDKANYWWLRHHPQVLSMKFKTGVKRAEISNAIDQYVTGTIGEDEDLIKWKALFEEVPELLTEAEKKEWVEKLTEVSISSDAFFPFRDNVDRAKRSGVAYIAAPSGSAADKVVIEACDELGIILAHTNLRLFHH

Target | probe-labelled cysteine peptide fold change
ATP6V0A1_Q93050_58_RCEEMDR (UniProt Q93050) | 0.102
ARRB2_P32121_126_KLGQHAHPFFFTIPQNLPCSVTLQPGPEDTGK (UniProt P32121) | -0.12
ARHGEF6_Q15052_530_IVVHCNNNQDFQEWLEQLNR (UniProt Q15052) | 0.0109
ANKHD1_Q8IWZ3_1716_GGCNITAIQDVTGAHIDVDK (UniProt Q8IWZ3) | 0.183
ALDOA_P04075_178_YASICQQNGIVPIVEPEILPDGDHDLKR (UniProt P04075) | 0.281
ADAM9_Q13443_539_DCFIEVNSK (UniProt Q13443) | -0.0729
ADK_P55263_160_SLIANLAAANCYKK (UniProt P55263) | -0.309
ATP13A1_Q9HD20_410_ATTGLKPVDSGCVAYVLR (UniProt Q9HD20) | 0.133
ATM_Q13315_2770_SGVLEWCTGTVPIGEFLVNNEDGAHKR (UniProt Q13315) | 0.0886
APOOL_Q6UXV4_74_TATGCYIGWCK (UniProt Q6UXV4) | -0.823
ACTR3_P61158_8+12_LPACVVDCGTGYTK (UniProt P61158) | -0.243
AGL_P35573_767_EVPQMCIPGKIEEVVLEAR (UniProt P35573) | -0.292
ACSL4_O60488_221_TALLDISCVK (UniProt O60488) | 0.177
ACSL3_O95573_85_SVNSLDGLASVLYPGCDTLDK (UniProt O95573) | 0.0339
ANKFY1_Q9P2R3_742_AIDENNEPTACFLIR (UniProt Q9P2R3) | -0.0754
ALDH1L1_O75891_537_YFAGWCDK (UniProt O75891) | -0.0268

Target | probe-labelled cysteine peptide fold change
ARMC6_Q6NXE6_121_FCDQCK (UniProt Q6NXE6) | -0.142
ALDH3A2_P51648_226_DCDLDIVCR (UniProt P51648) | -0.0334
ANKRD17_O75179_564_AGADIELGCSTPLMEAAQEGHLELVK (UniProt O75179) | 0.0101
AGL_P35573_126_VGADNHVLPLDCVTLQTFLAK (UniProt P35573) | 0.128
AGL_P35573_486_ELICWGDSVK (UniProt P35573) | 0.0938
AP2B1_P63010_565_PLISEETDLIEPTLLDELICHIGSLASVYHKPPNAFVEGSHGIHR (UniProt P63010) | 0.119
ADAR_P55265_851_CFNTLTNSFQPSLLGR (UniProt P55265) | -0.0671
ANKFY1_Q9P2R3_389_TPLHVSIMAGNEYVFSQLLQCK (UniProt Q9P2R3) | 0.123
ATIC_P31939_101_VVACNLYPFVK (UniProt P31939) | 0.119
ATM_Q13315_2323_KLDASCAANNPSLK (UniProt Q13315) | -0.12
ATP6V1B2_P21281_425_DHADVSNQLYACYAIGK (UniProt P21281) | 0.162
ATP6V1A_P38606_138_WDFTPCK (UniProt P38606) | -1.09
ATRX_P46100_235_WCAEGGNLICCDFCHNAFCK (UniProt P46100) | 0.0337
ALDH1B1_P30837_169_TIPMDGQHFCFTR (UniProt P30837) | 0.00215
ATN1_P54259_851_APVECPSLGPVPHRPPFEPGSAVATVPPYLGPDTPALR (UniProt P54259) | -0.143
